Measured values: PubChem BioAssay (Tox21)
Records with an inconclusive call do not appear. Activity calls are given as the source filed them. Unless noted, the call rests on the fitted dose curve; in most records, active means well fitted curve in the direction sought with a large enough effect in the repeat runs; inconclusive means weak or mixed curves; inactive means no such curve, though single readings can be large; an effect the other way counts as inactive or inconclusive.

How the values were obtained:
[1] = qHTS assay to identify small molecule agonists of the sonic hedgehog signaling (Shh) pathway - cell viability counter screen (AID 1259366); further: nearly all actives have a fitted effect of over 50% in size
In short: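 Viability measured fluorometrically (CellTiter-Fluor, 1hr, 37C) in 3T3 Gli1-Luc reporter cells after 23hr compound exposure within a 24hr incubation at 37C/5% CO2.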

[2] = qHTS assay to identify small molecule antagonists of the sonic hedgehog signaling (Shh) pathway - cell viability counter screen (AID 1259367); further: nearly all actives have a fitted effect of over 55% in size
In short: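 After a 4 hr settling period, 3T3 Gli1-Luc cells were treated with DMSO-dissolved chemicals and conditioned medium, kept 24 hr at 37C in 5% CO2, and assayed for viability by CellTiter-Fluor fluorescence following 1 hr reagent incubation.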

[3] = qHTS assay to identify small molecule agonists of the sonic hedgehog signaling (Shh) pathway (AID 1259368; calls by dose curve;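 further: NIH/3T3-derived 3T3Gli1-Luc cells carrying a stable Gli1-driven firefly luciferase reporter; series mostly up to about 92 µM; nearly all actives have a fitted effect of over 15% in size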)
In short: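 Luminescent signal was taken as a measure of Gli1-controlled luciferase expression in stably transfected NIH/3T3-derived cells that had been treated for 24 hr with compounds delivered in DMSO.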

[4] = qHTS assay to identify small molecule antagonists of the sonic hedgehog signaling (Shh) pathway (AID 1259369; calls by dose curve; further: nearly all actives have a fitted effect of over 45% in size)
In short: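 Screening used 3T3Gli1-Luc cells at 2,000 per well, compounds delivered in DMSO, and conditioned medium as agonist stimulus; plates incubated 24hr at 37 C and 5% CO2 before a 30min luciferase step.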

[5] = target: Estrogen receptor beta (Homo sapiens) (UniProt Q92731); experiment: qHTS assay to identify small molecule agonists of the estrogen receptor beta (ER-beta) signaling pathway (AID 1259377; active means well fitted activation curve with a large enough effect in the signal ratio in the repeat runs, not every such curve was filed as active; the % refers to the signal ratio)
Estrogen receptor beta (Homo sapiens), sequence (Q92731 whole entry, looked up): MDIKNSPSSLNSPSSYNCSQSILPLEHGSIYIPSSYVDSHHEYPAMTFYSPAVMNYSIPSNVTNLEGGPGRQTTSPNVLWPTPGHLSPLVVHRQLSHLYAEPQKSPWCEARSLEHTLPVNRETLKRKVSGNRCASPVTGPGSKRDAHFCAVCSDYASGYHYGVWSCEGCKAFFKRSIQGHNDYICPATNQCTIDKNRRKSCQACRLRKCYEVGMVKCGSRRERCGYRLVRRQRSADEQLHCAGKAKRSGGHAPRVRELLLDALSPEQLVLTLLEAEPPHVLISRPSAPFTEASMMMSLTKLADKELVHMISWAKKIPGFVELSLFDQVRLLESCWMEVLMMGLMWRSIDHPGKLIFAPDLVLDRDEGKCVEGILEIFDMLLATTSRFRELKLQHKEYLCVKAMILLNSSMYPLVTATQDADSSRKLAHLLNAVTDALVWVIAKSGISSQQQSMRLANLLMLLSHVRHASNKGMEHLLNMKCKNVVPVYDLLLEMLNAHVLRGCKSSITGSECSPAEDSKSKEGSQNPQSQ
In short: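 A UAS-controlled beta-lactamase reporter in ER-beta-UAS-bla HEK293T cells reports receptor activation. Compounds act for 16 hr at 37C in 2% charcoal-stripped serum, and a FRET substrate is read by fluorescence after 2 hours.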

[6] = target: Estrogen receptor beta (Homo sapiens) (UniProt Q92731); experiment: qHTS assay to identify small molecule antagonists of the estrogen receptor beta (ER-beta) signaling pathway (AID 1259378; active means well fitted inhibition curve with a large enough effect in the signal ratio in the repeat runs, not every such curve was filed as active; the % refers to the signal ratio)
In short: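 ER-beta-UAS-bla HEK293T (GripTite) cells in 2% charcoal-stripped FBS medium were preincubated 6 hr at 37C, dosed with compound, then stimulated with 1 nM E2 (final) for 16 hr; beta-lactamase reporter read by B/G FRET fluorescence after 2 hr substrate loading.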

[7] = qHTS assay to identify small molecule agonists of the androgen receptor (AR) signaling pathway in the presence of an antagonist - cell viability counter screen (AID 1259379);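 further: MDA-kb2 human breast cancer cells carrying an MMTV luciferase reporter; series mostly up to about 92 µM; nearly all actives have a fitted effect of over 25% in size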
In short: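 In MDA-kb2 cells (human breast carcinoma, MMTV-luciferase), compounds at 15 concentrations plus 3.0uM nilutamide; 16 hr, 37C, 0% CO2; CellTiter-Fluor fluorescence read for viability.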

[8] = qHTS assay to identify small molecule agonists of the estrogen receptor beta (ER-beta) signaling pathway - cell viability counter screen (AID 1259380); further: nearly all actives have a fitted effect of over 30% in size
In short: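 Viability of ER-beta-UAS-bla HEK293T cells was determined by CellTiter-Glo luminescence following 16 hr treatment with test compounds at 37C.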

[9] = qHTS assay to identify small molecule antagonists of the estrogen receptor beta (ER-beta) signaling pathway - cell viability counter screen (AID 1259382); further: series mostly up to about 92 µM; nearly all actives have a fitted effect of over 55% in size
In short: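 Tox21 10K library tested in qHTS format on ER-beta-bla HEK293T cells stimulated with 1nM E2; 16 hr treatment at 37C. Same-well CellTiter-Glo luminescence served as the cell viability measure.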

[10] = target: Estrogen receptor (Homo sapiens) (UniProt P03372); experiment: qHTS assay to identify small molecule agonists of the estrogen receptor alpha (ER-alpha) signaling pathway in the presence of an antagonist (AID 1259383; calls by dose curve; further: top concentration of the series differs between compounds; nearly all actives have a fitted effect of over 15% in size)
Estrogen receptor (Homo sapiens), sequence (P03372 whole entry, looked up): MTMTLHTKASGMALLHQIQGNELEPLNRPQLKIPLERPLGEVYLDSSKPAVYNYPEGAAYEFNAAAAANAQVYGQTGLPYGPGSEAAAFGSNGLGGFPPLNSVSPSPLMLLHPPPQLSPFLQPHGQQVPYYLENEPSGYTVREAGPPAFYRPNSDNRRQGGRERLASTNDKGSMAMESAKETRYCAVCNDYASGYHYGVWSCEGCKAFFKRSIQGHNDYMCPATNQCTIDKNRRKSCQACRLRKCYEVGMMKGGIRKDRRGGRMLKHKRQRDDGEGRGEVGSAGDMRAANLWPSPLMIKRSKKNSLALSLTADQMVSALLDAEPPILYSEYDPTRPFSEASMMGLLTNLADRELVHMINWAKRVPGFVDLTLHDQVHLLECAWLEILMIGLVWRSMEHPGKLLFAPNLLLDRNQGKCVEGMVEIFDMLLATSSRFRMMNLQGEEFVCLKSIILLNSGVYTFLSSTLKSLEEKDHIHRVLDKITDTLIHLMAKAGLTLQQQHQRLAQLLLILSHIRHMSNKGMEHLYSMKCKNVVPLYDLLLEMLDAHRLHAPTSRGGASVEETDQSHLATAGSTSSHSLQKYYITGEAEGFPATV
In short: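 In VM7Luc4E2 cells, 4,000 per well, compounds at 15 concentrations were co-incubated 22hr at 37C with 10.0nM final ICI-182,780. Luminescence from the stably transfected 4×ERE-luciferase reporter was recorded 30min after ONE-Glo addition.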

[11] = qHTS assay to identify small molecule agonists or antagonists of the thyroid stimulating hormone receptor (TSHR) signaling pathway - wild type cell line counter screen (AID 1259384; calls by dose curve)
In short: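 Wild-type HEK293 cells were plated 18 h at 37 C/5% CO2, pin-dosed with compound plus Ro20-1724 medium, held 30 min at room temperature, then given cAMP-d2 and anti-cAMP-cryptate; fluorescence was read after 1 h. Fifteen concentrations, triplicate.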

[12] = target: Thyrotropin receptor (Homo sapiens) (UniProt P16473); experiment: qHTS assay to identify small molecule antagonists of the thyroid stimulating hormone receptor (TSHR) signaling pathway (AID 1259385; calls by dose curve; further: nearly all actives have a fitted effect of over 20% in size)
Thyrotropin receptor (Homo sapiens), sequence (P16473 whole entry, looked up): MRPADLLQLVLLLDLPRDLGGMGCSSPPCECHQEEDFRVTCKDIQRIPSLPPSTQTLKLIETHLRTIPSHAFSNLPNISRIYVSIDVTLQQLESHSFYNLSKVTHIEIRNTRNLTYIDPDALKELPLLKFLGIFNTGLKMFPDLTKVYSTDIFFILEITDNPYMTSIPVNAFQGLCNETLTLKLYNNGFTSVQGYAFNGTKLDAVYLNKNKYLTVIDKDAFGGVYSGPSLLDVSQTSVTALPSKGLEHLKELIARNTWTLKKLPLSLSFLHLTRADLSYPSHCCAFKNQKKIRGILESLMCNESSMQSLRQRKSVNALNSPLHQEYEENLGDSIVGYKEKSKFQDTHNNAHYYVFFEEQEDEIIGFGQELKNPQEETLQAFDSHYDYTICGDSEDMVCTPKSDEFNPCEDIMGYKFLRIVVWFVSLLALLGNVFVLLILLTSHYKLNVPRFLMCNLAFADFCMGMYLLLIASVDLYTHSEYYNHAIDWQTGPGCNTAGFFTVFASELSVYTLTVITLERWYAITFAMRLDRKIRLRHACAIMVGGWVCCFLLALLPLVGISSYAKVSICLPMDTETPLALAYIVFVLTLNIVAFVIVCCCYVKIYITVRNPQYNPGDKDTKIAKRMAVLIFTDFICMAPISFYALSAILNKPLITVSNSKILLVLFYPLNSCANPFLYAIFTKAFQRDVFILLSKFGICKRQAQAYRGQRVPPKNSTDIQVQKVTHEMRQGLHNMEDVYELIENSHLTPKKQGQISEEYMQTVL
In short: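 TSHR-HEK293 cells were plated and held 18 h at 37C/5% CO2, then given compound plus Ro20-1724 and stimulated with TSH at 1.5 ng/mL final. After 30 min at room temperature, cAMP was detected with cAMP-d2/anti-cAMP-cryptate (1 h) by fluorescence.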

[13] = qHTS assay to identify small molecule agonists of the estrogen receptor alpha (ER-alpha) signaling pathway in the presence of an antagonist - cell viability counter screen (AID 1259386);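 further: series mostly up to about 92 µM; cells exposed to compounds for 22 h at 37 °C before the viability read; nearly all actives have a fitted effect of over 30% in size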
In short: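 Fluorescent CellTiter-Fluor viability signal from VM7Luc4E2 cells, with the reagent added during the final hour of a 22hr compound exposure at 37C in the presence of 10.0nM ICI-182,780.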

[14] = target: Progesterone receptor (Homo sapiens) (UniProt P06401); experiment: qHTS assay to identify small molecule antagonists of the progesterone receptor (PR) signaling pathway (AID 1346795; active means well fitted inhibition curve with a large enough effect in the signal ratio in the repeat runs, not every such curve was filed as active; the % refers to the signal ratio)
Progesterone receptor (Homo sapiens), sequence (P06401 whole entry, looked up): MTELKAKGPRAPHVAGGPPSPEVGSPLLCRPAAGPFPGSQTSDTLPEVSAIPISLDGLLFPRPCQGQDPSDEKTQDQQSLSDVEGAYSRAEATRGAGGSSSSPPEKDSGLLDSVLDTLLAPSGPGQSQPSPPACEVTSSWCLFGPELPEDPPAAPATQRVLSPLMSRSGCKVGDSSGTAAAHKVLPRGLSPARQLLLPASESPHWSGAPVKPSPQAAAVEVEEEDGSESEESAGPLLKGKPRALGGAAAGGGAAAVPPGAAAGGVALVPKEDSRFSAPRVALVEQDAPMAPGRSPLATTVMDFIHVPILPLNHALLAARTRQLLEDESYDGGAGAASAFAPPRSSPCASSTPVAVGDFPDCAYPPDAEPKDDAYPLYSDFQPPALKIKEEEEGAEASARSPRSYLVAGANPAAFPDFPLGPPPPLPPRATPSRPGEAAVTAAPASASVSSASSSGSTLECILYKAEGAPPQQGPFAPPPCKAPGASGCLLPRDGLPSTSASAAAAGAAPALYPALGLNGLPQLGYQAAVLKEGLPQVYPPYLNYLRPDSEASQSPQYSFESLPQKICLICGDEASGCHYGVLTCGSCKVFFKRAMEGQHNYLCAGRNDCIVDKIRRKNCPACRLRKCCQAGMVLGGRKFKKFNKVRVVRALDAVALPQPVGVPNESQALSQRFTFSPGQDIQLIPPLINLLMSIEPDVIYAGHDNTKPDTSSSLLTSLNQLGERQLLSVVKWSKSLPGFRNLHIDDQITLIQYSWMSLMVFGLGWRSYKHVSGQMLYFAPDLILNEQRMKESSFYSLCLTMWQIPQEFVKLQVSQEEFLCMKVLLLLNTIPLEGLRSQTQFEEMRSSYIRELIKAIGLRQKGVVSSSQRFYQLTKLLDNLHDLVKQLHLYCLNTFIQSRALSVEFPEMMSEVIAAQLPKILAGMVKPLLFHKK
In short: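 HEK293T PR-UAS-bla reporter cells in charcoal-stripped serum (2%) received compound after a 6 hr settling period, followed by R5020 agonist at 1 nM final; 16 hr incubation preceded the FRET substrate step and fluorescence measurement.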

[15] = qHTS assay to identify small molecule antagonists of the progesterone receptor (PR) signaling pathway - cell viability counter screen (AID 1346798); further: series mostly up to about 92 µM; nearly all actives have a fitted effect of over 50% in size
In short: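 Same-well multiplex: after 16 hr at 37C with compound and R5020 stimulation, HEK293T cells carrying a UAS-bla reporter received LiveBLAzer substrate (2 hr RT), then CellTiter-Glo (30 min RT) for luminescent viability.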

[16] = qHTS assay to identify small molecule agonists of the progesterone receptor (PR) signaling pathway - cell viability counter screen (AID 1346799; calls by dose curve; further: nearly all actives have a fitted effect of over 45% in size)
In short: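 Counter screen for cytotoxicity: compound-treated PR-UAS-bla HEK293T cells (16 hr, 37C, 5% CO2) were assayed with CellTiter-Glo, luminescence measured after 30 min at room temperature.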

[17] = qHTS assay to identify small molecule antagonists of the TGF-beta/Smad signaling pathway - cell viability counter screen (AID 1346824); further: nearly all actives have a fitted effect of over 50% in size
In short: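 SBE-bla HEK 293T cells were plated overnight at 37 C, then given compounds in DMSO plus TGF-beta1 (added as 0.25 ng/mL solution) for 5 hr. After the bla read, CellTiter-Glo was added to the same wells and luminescence read after 30 min at room temperature.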

[18] = qHTS assay to identify small molecule agonists of the TGF-beta/Smad signaling pathway - cell viability counter screen (AID 1346829); further: top concentration of the series differs between compounds; nearly all actives have a fitted effect of over 45% in size
In short: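 Luminescence from CellTiter-Glo, read after a 30 min room-temperature incubation, gives cell viability of SBE-bla HEK 293T cells treated 5 hr with compounds at 37 C.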

[19] = target: Progesterone receptor (Homo sapiens) (UniProt P06401); experiment: qHTS assay to identify small molecule agonists of the progesterone receptor (PR) signaling pathway (AID 1346784; calls by dose curve; further: nearly all actives have a fitted effect of over 30% in size)
In short: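 Agonist mode, quantitative HTS format in a HEK 293T line expressing a UAS-controlled beta-lactamase reporter; 16 hr compound exposure at 37C in 2% charcoal-stripped FBS, then LiveBLAzer B/G FRET fluorescence.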
On the % scale 0 is the no-effect control and ±100 the full control effect.

CN(C)CCCN(C)C
inactive: viability change, negative = cytotoxic [1] -8.84% [at 8.39 µM] | viability change, negative = cytotoxic [2] 4.7% [at 8.39 µM] | activity change [3] 0.31% [at 8.39 µM] | activity change, negative = inhibition [4] 5.84% [at 8.39 µM] | activation [5] -0.616% [at 8.39 µM] | activity, negative = inhibition [6] 14.4% [at 8.39 µM] | activity change, negative = cytotoxicity [7] 4.3% [at 8.39 µM] | activity change, negative = cytotoxicity [8] 5.46% [at 8.39 µM] | activity change, negative = cytotoxicity [9] -0.979% [at 8.39 µM] | activation [10] -2.43% [at 8.39 µM] | cAMP activity change [11] 3.11% [at 8.39 µM] | activity change, negative = inhibition [12] 4.29% [at 8.39 µM] | activity change, negative = cytotoxicity [13] 0.833% [at 8.39 µM] | activity change, negative = inhibition [14] 12.8% [at 8.39 µM] | activity change, negative = cytotoxicity [15] 5.2% [at 8.39 µM] | activity change, negative = cytotoxicity [16] 1.47% [at 8.39 µM] | viability change, negative = cytotoxic [17] -1.68% [at 6.97 µM] | activity change, negative = cytotoxicity [18] 0.619% [at 6.97 µM]

CC1=C(O)C(=O)CO1
inactive: outcome [1] | outcome [2] | outcome [3] | Potency [4] | Potency [5] | outcome [6] | outcome [7] | Potency [8] | outcome [9] | Potency [10] | outcome [13] | Potency [19] | Potency [14] | outcome [15] | Potency [16] | outcome [17]

CC(C)(Sc1cc(C(C)(C)C)c(O)c(C(C)(C)C)c1)Sc1cc(C(C)(C)C)c(O)c(C(C)(C)C)c1
inactive: outcome [1] | outcome [2] | outcome [3] | Potency [4] | Potency [5] | outcome [6] | outcome [7] | Potency [8] | outcome [9] | outcome [12] | outcome [13] | Potency [19] | outcome [15] | outcome [18]

CC(=O)c1c(C)cc(C(C)(C)C)cc1C
inactive: outcome [1] | outcome [2] | outcome [3] | Potency [4] | Potency [5] | outcome [6] | outcome [7] | Potency [8] | outcome [9] | outcome [13] | Potency [14] | outcome [15] | Potency [16] | outcome [17] | outcome [18]

CC(C)(C)c1ccc(N)cc1
inactive: outcome [1] | outcome [2] | outcome [3] | Potency [4] | Potency [5] | outcome [6] | outcome [7] | Potency [8] | outcome [9] | Potency [10] | outcome [13] | Potency [19] | Potency [14] | outcome [15] | Potency [16] | outcome [17] | outcome [18]

O=C[C@@H](O)[C@H](O)[C@H](O)CO
inactive: outcome [1] | outcome [2] | outcome [3] | Potency [4] | Potency [5] | outcome [6] | outcome [7] | Potency [8] | outcome [9] | outcome [11] | outcome [12] | outcome [13] | Potency [19] | outcome [15] | outcome [17]

CNC(=O)c1c(I)c(NC(C)=O)c(I)c(C(=O)O)c1I
inactive: outcome [1] | outcome [2] | outcome [3] | Potency [4] | Potency [5] | outcome [6] | outcome [7] | Potency [8] | outcome [9] | outcome [13] | Potency [19] | Potency [14] | Potency [16] | outcome [18]

c1coc(Cn2cccc2)c1
inactive: outcome [1] | outcome [2] | outcome [3] | Potency [4] | Potency [5] | outcome [6] | outcome [7] | Potency [8] | Potency [10] | outcome [11] | outcome [12] | outcome [13] | Potency [19] | outcome [15] | Potency [16] | outcome [17] | outcome [18]

CCCCN=C(N)N=C(N)N
inactive: outcome [1] | outcome [2] | outcome [3] | Potency [4] | Potency [5] | outcome [6] | outcome [7] | Potency [8] | Potency [10] | outcome [11] | outcome [12] | outcome [13] | Potency [14] | Potency [16] | outcome [17] | outcome [18]
